# Screen size: about 370,000 compounds; about 6,800 (1.8%) were called active. The full list was thinned out, with actives kept by preference. A number with no mark means an inactive call.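 How the source made its calls: active means activation above a cutoff set at the mean of all screened compounds plus 3 SD (cut at about 10% in these data); inactive means the rest.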
# Test system: Nuclear hormone receptor DAF-12 (Heterodera glycines), GAL4 fusion
# Assay: hgDAF-12 GAL4 fusion reporter activation – cell-based, luminescence, HEK293, UAS-luciferase, primary screen (AID 687014);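 further: 0% = DMSO wells and 100% = sodium butyrate wells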
# Details: HEK293 GAL4-hgDAF12 UAS-luciferase reporter, agonist luminescence; at 6.8 µM; stronger effect = higher value; normalized to butyrate control
row,Compound,activation
1,CC(C)C(C)NC(=O)COc1ncnc2ccccc12 (stereo unspecified),1.57%
2,CCOC(=O)N1CCN(S(=O)(=O)c2ccc(C(=O)Nc3ccc(F)cc3F)cc2)CC1,3.94%
3,COC(=O)C1CN(Cc2ccc(F)cc2)CCS(=O)(=O)N1Cc1ccc(Cl)cc1 (stereo unspecified),-1.05%
4,CCOC(=O)[C@]12CCCCC/C=C\1N(Cc1ccc(OC)cc1)C(=O)[C@H]2CC(=O)N1CCOCC1,4.14%
5,CCOC(=O)CNC(=O)CSc1ncccc1-c1nc2ccccc2[nH]1,-0.67%
6,O=C(Nc1c(Cl)c(C2CC2)nn1-c1ccccc1)C(Cl)(Cl)Cl,-2.93%
7,Cc1[nH]c2ccccc2c1CC(=O)Nc1ccc(Nc2cccnc2)c(-c2cccc(Cl)c2)c1,-1.25%
8,Cc1ccc(N/C=C/C(=O)c2ccccc2)cc1C,19.8% (active)
9,O=C(Nc1nnc(SCc2c(Cl)cccc2Cl)s1)C1CCCO1 (stereo unspecified),3.2%
10,CN(CC(=O)Nc1ccc(Cl)cc1)C(=O)c1ccc(COc2ccccc2)cc1,0.13%
11,O=C(NN=Cc1ccccc1)c1ccccc1,12.9% (active)
12,O=C(NCCCN1CCOCC1)c1cc(-c2ccccc2F)no1,14.2% (active)
13,CCOC(=O)C1CSCCS(=O)(=O)N1Cc1ccc(Cl)cc1 (stereo unspecified),-2.53%
14,CCOC(=O)C1CCN(C(=O)c2ccccc2N(C)S(=O)(=O)c2ccccc2)CC1,0.69%
15,Cc1ccc(-c2nnc(SC(C)C#N)n2N)cc1 (stereo unspecified),-2.55%
16,COc1ccc(NC(=O)COC(=O)c2ccncc2)c(OC)c1,-1.12%
17,CNc1cncc(-c2cccc(C(=O)N3CCOCC3)c2)n1,-2.58%
18,N#Cc1ccccc1NC(=O)c1cccc(COc2ccc(Cl)cc2Cl)c1,12.7% (active)
19,CCOc1ccccc1/C=N/Nc1nc2ccccc2o1,10.6% (active)
20,O=C(Nc1ccon1)c1sc2ccccc2c1Cl,11.2% (active)
21,CCn1c(=O)n2n(c1=O)[C@@]1(C=C3CCCC[C@H]32)N=C(NC(=O)c2ccccc2)N(Cc2ccccc2)[C@H]1Cc1ccccc1,-2.77%
22,O=C(Nc1ncccc1O)c1ccc(S(=O)(=O)N2CCCCCC2)cc1,10.7% (active)
23,CS(=O)(=O)N1CCN(c2cccc(Cl)n2)CC1,-0.95%

row,Compound,activation
1,CCCCn1c(N)c(N(CC(C)C)C(=O)CSc2ccc([N+](=O)[O-])cc2)c(=O)[nH]c1=O,2.08%
2,CCCNC(=O)Nc1ccc2c(c1)C(=O)N(C)[C@H]1CC[C@H](CC(=O)NCC3CCCCC3)O[C@@H]1CO2,2.46%
3,COc1ccccc1Cc1c(-c2ccc(F)cc2)nc2ccc(C)cn12,9.36%
4,CC(C)c1ccc(Nc2nnc(SCC(=O)c3nnc(-c4ccccc4)o3)s2)cc1,17.7% (active)
5,c1coc(CCNc2ncnc3ccc(-c4ccc5c(c4)OCO5)cc23)c1,-2.33%
6,Cn1c(N)c(C(=O)COC(=O)c2ccccc2NCc2ccco2)c(=O)n(C)c1=O,-0.34%
7,O=C(Nc1ccc2ccccc2c1)Nc1ccc2snnc2c1,1.18%
8,O=C(CCc1ccccc1)Nc1ncc([N+](=O)[O-])s1,11.2% (active)
9,CNCC(O)CN1CCN(c2ccccc2OC)CC1 (stereo unspecified),-4.94%
10,Cn1c(SCC(=O)NC2CCCCC2)nnc1-c1cc2ccccc2o1,4.2%
11,Nc1[nH]c(C(=O)c2ccc(Br)cc2)c(-c2ccc3c(c2)OCO3)c1C(=O)NCCc1c[nH]c2ccccc12,1.89%
12,CC(C)(C)OC(=O)NCCc1ccccc1/C=C/S(=O)(=O)NCc1ccc(F)cc1,0.52%
13,Cc1cccc(OCC(=O)OCC(=O)Nc2ccc(Cl)cn2)c1,0.27%
14,O=C1[C@@H](c2ccccc2)[C@@H](c2ccccc2)N1c1ccccc1,-0.47%
15,COc1cccc(CNC(=O)[C@H]2CCCN2C(=O)[C@H]2CCCN2C(=O)C2CCCCC2)c1,-1.24%
16,CCOC(=O)c1ccc(NC2Nc3cc(C)nn3S2)cc1 (stereo unspecified),2.62%
17,Cc1cc(NCCc2c[nH]c3ccccc23)ccc1Oc1cccnc1,-6.96%
18,O=C(NCCS(=O)(=O)N1CCN(c2ccccc2F)CC1)c1ccc(Br)o1,0.09%
19,CN(C)C(=O)c1ccc(NC(=O)COC(=O)c2cc3c(s2)CCCCC3)cc1,2.42%
20,CSc1nc2nc3c(c(=O)n2[nH]1)CCC3,-0.35%
21,COC(=O)c1cc(S(=O)(=O)N2CCN(C(=O)C3CCCO3)CC2)cn1C (stereo unspecified),-0.48%
22,COc1cccc(CNC(=O)[C@H]2CCCN2C(=O)[C@H]2CCCN2C(=O)c2ccc(F)cc2)c1,-0.01%
23,O=C(CCCOc1ccccc1)NNC(=O)c1ccc(Cl)cc1,-0.32%

row,Compound,activation
1,COC(=O)c1ccccc1SC1CC(=O)N(c2cccc(C)c2)C1=O (stereo unspecified),-0.2%
2,CCOC(=O)C1CCCN(C(=O)c2cc(-c3cccs3)oc2C)CC1 (stereo unspecified),-2.05%
3,O=C(Cn1cnc([N+](=O)[O-])n1)NCCc1ccccc1,2.5%
4,CC(C)Nc1nnc(SCC(=O)c2c[nH]c3ccccc23)s1,-0.17%
5,CCC1CCc2c(sc(NC(C)=O)c2C#N)C1 (stereo unspecified),-1.78%
6,COc1ccc(-c2cn3ccc(C)cc3n2)cc1,14.2% (active)
7,Cc1nc(N2CCCCC2)sc1C=O,1.15%
8,O=C(NC1CCC1)c1ccc(C#CC2CC2)cn1,14.1% (active)
9,Cc1cccc(OCC(=O)NC2CC(C)(C)NC(C)(C)C2)c1,0.72%
10,Cc1cc(C)cc(NC(=O)NC2CCCCCCC2)c1,5.46%
11,COc1ccccc1N1CCN(/N=C/c2ccc(O)cc2O)CC1,13% (active)
12,Cc1csc2nc(COC(=O)c3cccc(N(C)C)c3)cc(=O)n12,1.98%
13,Fc1ccc2nc(COCc3nc4ccc(F)cc4[nH]3)[nH]c2c1,0.86%
14,C=CCOc1c2ccc(C(=O)N(CC)c3ccc(OC)cc3)cc2nn1C,-1.06%
15,Cc1cnc(C(=O)OCC(=O)N2CCc3ccccc32)cn1,1.4%
16,COCCNC(=O)c1ccc2nc(Cc3ccc(OC)c(OC)c3)oc2c1,4.83%
17,COc1cccc(CNC(=O)CNS(=O)(=O)c2ccc3nc(C)sc3c2)c1OC,-1.09%
18,O=C(Cn1c(N2CCN(C/C=C/c3ccccc3)CC2)nc2ccccc21)c1ccccc1,-0.26%
19,N#Cc1ccccc1OC[C@@H](O)CN1CCC(C(O)(c2ccccc2)c2ccccc2)CC1,-4.54%
20,Oc1cccc2cc(-c3ccncc3)cnc12,15.1% (active)
21,COc1ccc(C(=O)C2CCCN(C(=O)c3cc(C)on3)C2)cc1F (stereo unspecified),-1.33%
22,C=CCN1C(=O)[C@H](CC(=O)NCCCN2CCCC2=O)[C@@]2(C(=O)OCC)CCCC=C12,-1.4%
23,CSc1ccc(C=Nn2c(-c3ccc(F)cc3)n[nH]c2=S)cc1,-2.14%

row,Compound,activation
1,CCCc1cc(C(=O)Nc2ccc(Cl)cn2)cs1,12.9% (active)
2,CC(=O)c1ccccc1NC(=O)COC(=O)C1COc2ccccc2O1 (stereo unspecified),24.1% (active)
3,CC(=O)c1ccc(NC(=O)CSC(=S)N2CCCC2)cc1,7.4%
4,COc1ccc(OC)c(NC(=O)C2CCCN2S(=O)(=O)c2ccc3c(c2)CC(C)N3C(C)=O)c1 (stereo unspecified),-2.45%
5,O=C(NCCc1c[nH]c2ccccc12)OCc1cn(-c2c(F)cccc2F)nn1,-0.77%
6,O=C(c1ccccc1)C(O)(CN1CCCCC1)c1ccccc1 (stereo unspecified),-0.03%
7,O=C(Nc1ccc2c(c1)OCO2)c1sc2cc(Cl)ccc2c1Cl,-1.79%
8,CCc1ccc(CNC(=O)CCc2nc(-c3cccs3)no2)cc1,1.81%
9,COc1ccc(-c2ccc3c(n2)CCCN3S(=O)(=O)c2ccc(C)cc2)cc1,1.42%
10,Oc1oc(-c2ccccc2Br)nc1/C=N/c1ccccn1,10.8% (active)
11,CC(C)CC1NC(=O)c2cc(Cl)ccc2-n2c1nc1ccccc1c2=O (stereo unspecified),-4.04%
12,CCOC(=O)c1cc(S(=O)(=O)NCCc2ccc(OC)c(OC)c2)cn1C,0.63%
13,COC(=O)c1c(C(=O)OC)c(-c2cccc(C)c2)n2c1CS(=O)C2 (stereo unspecified),2.79%
14,Brc1ccc(-c2noc(-c3ccccc3)n2)o1,15.9% (active)
15,CN(c1ccccc1)S(=O)(=O)c1ccc(C(=O)NCCc2ccccc2)cc1,4.14%
16,CC(C)=CCN1CCN(Cc2ccc(Oc3ncccn3)cc2)CC1CCO (stereo unspecified),3.6%
17,CC(C)C[C@@H](NC(=O)[C@H]1CCCN1C(=O)Cc1ccccc1)C(N)=O,1.33%
18,Cc1ccc(C(=O)C2CCN(CC(=O)NCCC(C)C)CC2)cc1,-0.75%
19,COc1ccc(C(=O)COC(=O)c2nn(C)c(=O)c3ccccc23)c(OC)c1,-0.75%
20,COc1cccc(NC(=O)CN(C)C(=O)CSC(=S)N2CCCC2)c1,2.56%
21,C[C@@H]1ON(C)[C@H]2C[C@H]3c4[nH]c5cccc(-c6ccc7c(c6)OCO7)c5c4CCN3C[C@@H]12,-2.08%
22,O=C(Nc1ccccc1)c1ccc2c(c1)OCCCO2,15.1% (active)

# Source: PubChem BioAssay AID687014 (The Scripps Research Institute Molecular Screening Center, 2013)
